# ± gives the standard deviation.
# Columns and labels:
# [1] = test system: MILI (PIWIL2) piRISC loaded with L1MC piRNA (26 nt); assay: pre-steady-state target cleavage rate (min^-1); guide: L1MC piRNA 5'p-UAACUAAAUACUAUGCAAGCUGUAGG; higher = faster piRNA-guided slicing of the target;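 further: 1 nM active piRISC with 0.1 nM target library at 33 °C single turnover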
# In short: (§1)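 For Cleave-'n-Seq, a transcribed, DNA-blocked target RNA library […] met 1 nM active affinity-purified piRISC with one synthetic guide at 33 °C for 0–8 or 0–960 min in HEPES–potassium acetate buffer, with or without 500 nM GTSF1 partner protein. Uncleaved targets were sequenced and normalised to depth and weakly complementary targets, with three trials pooled and k3 capped at 0.0001 min^-1. A burst-and-steady-state fit supplied the pre-steady-state cleavage rate.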
# [2] = test system: EfPiwi piRISC loaded with L1MC piRNA (26 nt); assay: pre-steady-state target cleavage rate (min^-1); auxiliary factor: 500 nM Ephydatia muelleri Gtsf1; guide: L1MC piRNA 5'p-UAACUAAAUACUAUGCAAGCUGUAGG; MIWI and MILI are mouse PIWI proteins and EfPiwi is from a freshwater sponge; tags in brackets are library labels; higher = faster piRNA-guided slicing of the target
# In short: as §1
# [3] = auxiliary factor: 500 nM mouse GTSF1
# [4] = auxiliary factor: none (no GTSF1)
Sequence,"pre-steady-state target cleavage rate [1, 3]","pre-steady-state target cleavage rate [1, 4]",pre-steady-state target cleavage rate [2]
UCCUGCUACAGCUUGCAUUGUAUUUAGUUA,0.248 ± 0.022,0.0081 ± 0.0028,0.00662 ± 0.0024
UCCUGCUACAGCUUGCAUAGUAUUUAGUGA,0.193 ± 0.033,0.00299 ± 0.0027,0.00567 ± 0.0019
UCCUGCUACAGCUUGCAUACUAUUUAGUUA,0.0775 ± 0.012,0.0046 ± 0.0019,0.00755 ± 0.0026
UCCUGCUCACAGCUUGCAUAGUAUUUAGUUA,0.351 ± 0.019,0.0111 ± 0.0037,0.072 ± 0.016
UCCUGGAUGACCUUGCAAAGUAUUUAGUUA,0.0397 ± 0.011,0.00372 ± 0.0031,0.00391 ± 0.0037
UCCUGGAUGAGCAUGCAUUGUAUUUAGUUA,0.0714 ± 0.013,0.00843 ± 0.003,0.00289 ± 0.0022
UCCUCCUACAGCUAGCUUAGUAUUUAGUUA,0.206 ± 0.017,0.00491 ± 0.0019,0.00997 ± 0.0038
UCCUGGUAGAGCUUGCAUAGUAUUUUGUUA,0.143 ± 0.03,0.00365 ± 0.003,0.00292 ± 0.0029
UCCUGCUUGAGCUUGCAUAGUAUUUAGUUA,0.22 ± 0.019,0.00599 ± 0.0022,0.00861 ± 0.0024
UCCUGGAUGUGCCUUGCAUAGUAUUUAGUUA,0.111 ± 0.022,0.00996 ± 0.0032,0.0886 ± 0.031
UCCUGGUACAGCUUGCUUACUAUUUAGUUA,0.0679 ± 0.012,0.00375 ± 0.0027,0.00704 ± 0.0031
UCCUCCAUCAGCUUGCAUAGUAUUUAGUAA,0.165 ± 0.024,0.00315 ± 0.0022,0.00678 ± 0.003
UCCUGGAUGAGCUUGCGUAGUAUUUAGUUA,0.119 ± 0.016,0.0108 ± 0.0025,0.00425 ± 0.0038
UCCUCCUAGAGCUUGCUUAGUAUUUAGUUA,0.261 ± 0.014,0.00563 ± 0.0022,0.0217 ± 0.0064
UCCUGGAUCAGCUUGGCAUAGUAUUUAGUUA,0.3 ± 0.061,0.00341 ± 0.0025,0.0127 ± 0.0034
UCCUCCCUACAGCUUGCAUAGUAUUUAGUUA,0.303 ± 0.02,0.0107 ± 0.0027,0.0606 ± 0.017
UCCUGGAACAGCUUGCAUAGUAUUUAGUUC [g2:g23:cont:t1C],0.191 ± 0.024,0.00602 ± 0.0018,0.00959 ± 0.0037
UCCUGGAUCAGCAUGCAUAGUAUUUAGUUA,0.314 ± 0.019,0.0108 ± 0.0031,0.12 ± 0.026
UCCUCCUUGAGCUUGCAUAGUAUUUAGUUA,0.216 ± 0.018,0.0051 ± 0.0021,0.0223 ± 0.0062
